Bioassay records (PubChem BioAssay)
KB-V1 MDR tox: kills drug-selected multidrug resistant KB-V1 cells; 3.4% of 400,000 active; KB-V1 MDR cells viability, CellTiter-Glo, 72 h; Potency, µM (highest dose often 46.1 µM), most hits filed as cytotoxic; note: nearly all actives have a fitted effect of over 60% in size
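Cytotoxicity via CellTiter-Glo luminescence after 72 h compound exposure at 37 degrees C. Cells: drug-selected KB-V1 line, DMEM phenol-red free plus 10% FBS. Compounds tested at multiple concentrations; normalized data fitted to concentration-effect curves.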
KB-3-1 cytotox: kills parental KB-3-1 adenocarcinoma cells | KB-3-1 viability, CellTiter-Glo ATP luminescence, 72 h | Potency, µM (highest dose often 46.1 µM), usual class: cytotoxic | 1.4% of 400,000 active | AID 1347075; note: nearly all actives have a fitted effect of over 60% in size
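Luminescent ATP read-out (CellTiter-Glo) measures survival of drug-naive KB-3-1 cells after 72 h compound exposure at 37 °C. Titration series was screened from lowest to highest concentration, with DMSO vehicle plates as background controls.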
TDP1 cell CPT: DT40-hTDP1 cell growth loss with CPT | chicken DT40 Tdp1-/-;hTDP1 cells + 20 nM CPT, ATP luminescence, 48 h | Potency, µM (series often up to 46.2 µM), most hits filed as inhibitors | 12% of 420,000 active | AID 686979; note: nearly all actives have a fitted effect of over 55% in size
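Chicken DT40 Tdp1-/- cells stably complemented with human TDP1 were seeded at 400 cells/well in medium containing 20 nM camptothecin, exposed to pin-transferred compounds, and grown at 37 °C for at least 48 hr. Viability was read as ATP luminescence.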
HT1080 IDH1KD tx: toxicity to HT-1080 IDH1 knockdown cells (counter line). HT-1080 IDH1 knockdown viability, ATP luminescence, 48 h. Potency, µM (top dose mostly 46.1 µM), most hits filed as cytotoxic. 2% of 360,000 active. AID 686971
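After a 2 h attachment period, IDH1KD HT-1080 cells took pin-transferred compound for 48 h at 37 °C; ATP-based luminescence after 10 min room-temperature reagent incubation reported viability.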
HT1080NT lethal: kills 2HG-producing HT-1080-NT fibrosarcoma cells | HT-1080-NT fibrosarcoma viability, CellTiter-Glo ATP luminescence, 48 h | Potency, µM (series often up to 46.1 µM), most hits filed as cytotoxic | 1.6% of 360,000 active | AID 686970;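 note: NT is the 2HG producing partner of a matched IDH1 knockdown line; nearly all actives have a fitted effect of over 55% in size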
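Viability by CellTiter-Glo luminescence after 48 h compound exposure at 37C of HT-1080-NT cells (750/well, RPMI, 5% FBS). % activity scaled between DMSO wells and medium-only wells, then curve-fitted and categorized by curve class.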
DT40 TDP1 no CPT: qHTS for Inhibitors of human tyrosyl-DNA phosphodiesterase 1 (TDP1): qHTS in cells in absence of CPT | DT40 Tdp1-/- hTDP1 cells, no CPT, ATP luminescence, 48 h | 15% of 420,000 active | AID 686978, 2013 | Potency, µM (series often up to 46.2 µM), most hits filed as inhibitors; note: nearly all actives have a fitted effect of over 55% in size
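Camptothecin absent (DMSO only). Human TDP1-complemented DT40 knockout cells, 400 cells/well, 37 °C for minimum 48 hr; ATP measured via CellTiter-Glo, 30 min dark incubation, luminescence.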
Numbers stand for hits; 0 = inactive; ? = inconclusive; - = not tested or not shown; ! = not confirmed by another sample; [ ] = dose if it differs, or a comment. Most compounds without a hit are left out; they make up all but 19% or so of the library. Calls come from the whole dose curve; as a rule, active = well fitted curve in the direction sought with a large enough effect; inconclusive = small, poorly fitted or top-dose-only effect, or another doubt; inactive = no such curve, though single readings can be large; an effect the other way counts as inactive or inconclusive.

SMILES | KB-V1 MDR tox | KB-3-1 cytotox | TDP1 cell CPT | HT1080 IDH1KD tx | HT1080NT lethal | DT40 TDP1 no CPT
CCOc1cccc2sc(N(CCCN(C)C)C(=O)c3ccc(C(=O)c4ccccc4)cc3)nc12 | 0 | 0 | ? | ? | 26µM | 0
COc1cc(/C=C/C(=O)OCC(=O)NCc2ccc(F)cc2)ccc1O | 16µM | ? | 2.6µM | ? | ? | 2.3µM
Cc1cccc(-n2c3nc(=O)[nH]c(=O)c-3cc3ccc(Cl)cc32)c1C | 0 | 0 | ? | - | - | 8.2µM
Cc1ccc(C(=O)NC(=S)Nc2ccc(-c3ccc(CO)o3)cc2)cc1 | 0 | 0 | ? | 0 | 0 | 10µM
O=C(Nc1ccc(N2CCN(C(=O)c3cccs3)CC2)cc1)c1ccc(Br)o1 | 0 | 0 | ? | 0 | 0 | ?
COc1cccc(/C=N/n2c(=S)n(C)c3cc(C)c(C)cc32)c1OC | 16µM | 0 | ? | 0 | 0 | ?
CCCCOc1cccc(C2/C(=C(/O)c3ccc4c(c3)CC(C)O4)C(=O)C(=O)N2CCN2CCOCC2)c1 (configuration not stated) | 0 | 0 | 0 | 0 | 0 | 0
CCOc1ccc2nc(N3CCCC(C(=O)Nc4ccc(OC)cc4)C3)sc2c1 (configuration not stated) | 0 | ? | 14.6µM | - | - | 11.6µM
Cc1ccccc1S(=O)(=O)Nc1nc2ccccc2nc1N1CCc2ccccc2C1 | 21µM | 0 | 0 | 0 | 0 | ?
Cc1ccc(/C=C/C(=O)c2ccccc(=O)c2O)cc1C | 20.6µM | 9.2µM | 23.1µM | ? | 18.4µM | 13µM
c1ccc2c(c1)nnn2Cc1nnc2sc(-c3ccc4c(c3)OCCO4)nn12 | 0 | 0 | ? | 0 | 0 | 16.4µM
COc1cccc(CNC(=O)C(=O)NCC(c2ccco2)S(=O)(=O)c2ccccc2)c1 (configuration not stated) | - | - | 0 | - | - | ?
Cc1c(C(=O)NCc2ccccn2)sc2nc(-c3ccc(F)cc3)cn12 | 0 | ? | ? | ? | 0 | ?
CCCOP(=O)(c1ccc(N(C)C)cc1)C(Nc1ccccc1)c1ccc(N(C)C)cc1 (configuration not stated) | 0 | 0 | 8.2µM | 0 | 0 | 2.3µM
CC(C)(C)c1ccc(C(=O)Nc2ccc(C=C(C#N)C#N)cc2)cc1 | ? | ? | 16µM | ? | ? | 12µM
CCOc1ccc2nc(N3CCCC(C(=O)NCc4ccc(C)cc4)C3)sc2c1 (configuration not stated) | 0 | 0 | ? | - | - | ?
CCSc1ncc(Cl)c(C(=O)Nc2c(C(=O)Nc3cccc(C)c3)oc3ccccc23)n1 | - | - | 0 | - | - | 0
CC(C)NC(=O)N1Cc2cc(C(=O)NC3CCCC3)nc(-c3cccc(-c4cccnc4)c3)c2[C@@H]1CCO | 0 | 0 | ? | 0 | 0 | 13µM
Cc1ccc(SCC(=O)NCc2ccc(F)cc2)cc1 | 0 | 0 | 0 | 0 | 0 | 0
COc1ccc(C(=O)OCC(=O)NC2CC2)cc1 | 0 | 0 | 0 | 0 | 0 | 0
CCc1nc2ccc(C(=O)N(C)CCCN(C)C)cn2c1N(C)Cc1cc2ccccc2s1 | 0 | 0 | ? | 16µM | 18µM | 21µM
COc1ccc(S(=O)(=O)NCc2cccn2Cc2cc(C)ccc2C)cc1OC | 0 | 0 | 0 | - | - | ?
Cc1ccc(NC(=O)C2CCN(C(=O)OC(C)(C)C)CC2)cc1S(=O)(=O)N1CCCCC1 | 0 | 0 | ? | 0 | 0 | 0
COc1ccc(Nc2c(-c3ccsc3)nc3nc(C)cc(C)n23)cc1 | 0 | 0 | ? | - | - | ?
O=C(Nc1cc(S(=O)(=O)Nc2ccc(Cl)cc2)ccc1N1CCCCC1)c1ccc(F)cc1 | 0 | 0 | 20.6µM | ? | ? | 18.4µM
SMILES | KB-V1 MDR tox | KB-3-1 cytotox | TDP1 cell CPT | HT1080 IDH1KD tx | HT1080NT lethal | DT40 TDP1 no CPT
COc1ccccc1CNC(=O)C1CCN(Cc2nc(-c3ccc(OC)c(OC)c3)oc2C)CC1 | 0 | 0 | 0 | - | - | ?
COc1cccc(-c2cnc(C(O)c3ccc(C(C)(C)C)cc3)[nH]2)c1 (configuration not stated) | 0 | 0 | ? | ? | ? | 18µM
CCc1ccc(N(CC)C(=O)c2cc3c(=O)oc4ccc(C)cc4c3s2)cc1 | ? | 0 | 0 | - | - | ?
Cc1ccc(C(=O)N2c3ccccc3N(Cc3ccccc3)C(=O)C2(C)C)cc1 | 6.5µM | 0 | 15µM | ? | 0 | 20µM
COc1ccc(-n2c(=O)c(-c3ccc(F)c(F)c3)nc3cncnc32)cc1 | - | - | 0 | - | - | 0
CCOc1ccc(Oc2c(/C=N/NC(=O)C3CC3)c(C)nn2-c2ccccc2)cc1 | 0 | ? | ? | 0 | 0 | 14.6µM
COc1ccccc1-c1csc(Nc2ccc(Oc3ccccc3)cc2)n1 | 0 | 0 | 18µM | 0 | 0 | ?
CCN(CC)C(=O)c1cccc(-c2csc(C(C)(O)c3cccc(F)c3)n2)c1 (configuration not stated) | ? | 0 | 18.4µM | ? | ? | 23.1µM
Nc1c(N(Cc2ccco2)C(=O)COc2ccc(Cl)cc2)c(=O)[nH]c(=O)n1Cc1ccccc1 | 0 | 0 | 0 | 0 | 0 | 0
CCc1ccc(OCC(=O)N(Cc2ccc(C)cc2)Cc2ccco2)cc1 | 0 | 0 | ? | - | - | 21µM
Cc1cccc(OCc2nc3ccccc3n2C)c1 | 0 | 0 | ? | 0 | 0 | ?
CC(C)C1C(=O)N(Cc2cn(CCC3OCCO3)nn2)CCS(=O)(=O)N1Cc1ccc(-c2ccc(Cl)c(Cl)c2)cc1 (configuration not stated) | 0 | ? | 2.1µM | 18µM | ? | 0.92µM
ClC1(Cl)CC1CSc1nc2ccccc2[nH]1 (configuration not stated) | ? | 0 | 0 | 0 | 0 | ?
Nc1nc(N)c(Cc2ccc(Cl)cc2Cl)c(N)n1 | 0 | 0 | 26µM | 0 | 0 | 23µM
CC(=O)NC1C(=O)N=C(SCC(=O)Nc2cccc(Cl)c2)NC1=O (configuration not stated) | 0 | 0 | 0 | 0 | 0 | 0
Cc1cc2oc(=O)cc(CN3CCN(Cc4ccccc4)CC3)c2cc1O | 0 | 0 | 8.2µM | 0 | 0 | 7.3µM
CC(C)(C)c1ccc(/C=N/NC(=S)NC2CCCCC2)cc1 | ? | ? | 15µM | ? | 0 | 12µM
Cc1ccn2c(=O)cc(CSc3nnc(NC(=O)c4ccccc4Cl)s3)nc2c1 | - | - | 0 | - | - | ?
COCCn1c(SCc2csc(-c3ccccc3)n2)nc2ccccc21 | 8.2µM | 16µM | 16µM | 0 | ? | 18µM
O=C(O)c1ccc(NC(=O)c2cc3c([nH]c2=O)CCCC3=O)cc1 | ? | ? | 0 | - | - | 0
N=c1c(C(=O)NCc2ccccc2)cc2c(=O)n3ccccc3nc2n1Cc1ccco1 | 0 | 0 | ? | 0 | 0 | ?
Cc1cccc(NC(=O)C(=O)NCCc2csc(-c3ccc(F)cc3)n2)c1C | 0 | 0 | ? | - | - | ?
Cc1nn(Cc2noc(C(=O)NCc3cccc(F)c3)n2)c(C)c1Br | 0 | 0 | 0 | - | - | 0
C1CCC(C(CC2CCCCN2)C2CCCCC2)CC1 (configuration not stated) | 18µM! | ? | 10µM | 16µM | 12µM | 12µM
O=C(CCC(=O)NCc1ccccc1)NCc1ccccc1 | 0 | 0 | 0 | 0 | 0 | 0
CC(C)(C)S(=O)(=O)N1C[C@@H]2CC/C=C\C/C(c3ccccc3)=C\2[C@H]1CCO | 0 | 0 | ? | 0 | 0 | ?
